# Most compounds without a hit are left out; they make up all but 5.4% or so of the library.
# aDG glyco act: increases alpha dystroglycan glycosylation | Pro5-aDG cells, alpha-DG glycosylation AlphaScreen (IIH6); 0% Pro5, 100% B10-LARGE cell signal | activation, % at 10 µM | actives 0.22% (n = 360,000);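 active = activation of at least 8% versus controls, or a plate z-score of at least 8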;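 note: Pro5 are CHO cells carrying HIG-tagged alpha-DG that lacks glycosylation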
# ALR inh: human ALR oxidase inhibition via reduced H2O2; P55789; inhibition, % (test concentration not listed); actives 3.8% (n = 290,000); purified ALR, DTT oxidation, H2O2 HRP-luminol luminescence;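 active = mean replicate inhibition above about 79%, with every replicate also reaching it, limit read from the data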
# Target sequence (P55789 whole entry, looked up): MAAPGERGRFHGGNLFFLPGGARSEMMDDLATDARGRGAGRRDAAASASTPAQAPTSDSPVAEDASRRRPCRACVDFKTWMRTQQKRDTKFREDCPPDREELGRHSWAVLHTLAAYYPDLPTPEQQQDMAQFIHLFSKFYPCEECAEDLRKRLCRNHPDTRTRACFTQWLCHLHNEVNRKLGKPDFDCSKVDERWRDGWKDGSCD
# A3G deaminase: blocks human APOBEC3G single-stranded DNA deamination | Q9HC16 | inhibition, % at 20 µM | recombinant A3G, ssDNA deamination FAM/TAMRA fluorescence | actives 0.28% (n = 330,000);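 active = inhibition of at least 40% at 20 µM, with no more than 30% in the related APOBEC3A deaminase screen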;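 note: plate controls were DMSO wells with A3G for no effect and wells lacking A3G enzyme for full effect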
# Target sequence (Q9HC16 whole entry, looked up): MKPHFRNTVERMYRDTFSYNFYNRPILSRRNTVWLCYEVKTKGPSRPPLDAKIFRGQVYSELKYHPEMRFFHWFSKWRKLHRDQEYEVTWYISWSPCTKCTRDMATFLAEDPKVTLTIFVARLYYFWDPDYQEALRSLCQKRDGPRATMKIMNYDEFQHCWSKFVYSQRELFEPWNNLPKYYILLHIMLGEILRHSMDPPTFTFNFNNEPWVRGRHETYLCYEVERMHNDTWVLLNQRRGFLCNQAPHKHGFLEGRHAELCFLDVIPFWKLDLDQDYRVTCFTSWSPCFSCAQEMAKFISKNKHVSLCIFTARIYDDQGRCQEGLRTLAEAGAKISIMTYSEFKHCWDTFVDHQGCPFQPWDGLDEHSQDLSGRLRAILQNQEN
# PHOSPHO1 block: blocks human PHOSPHO1 phosphatase activity; Q8TCT1; recombinant PHOSPHO1, absorbance phosphatase assay; inhibition, % at 13.3 µM; actives 1.1% (n = 290,000); in the data active = inhibition above about 60%
# rCAG RNA binder: binds r(CAG) RNA repeats; r(CAG) RNA repeat, TO-PRO-1 dye displacement fluorescence; inhibition, % at 3 µM; actives 1.3% (n = 370,000); AID 651821;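 active = inhibition above the plate cutoff, the mean of all test compounds on that plate plus 3 SD, cut at about 35% in these data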;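 note: 0% = DMSO alone and 100% = 100 µM mitoxantrone as full dye displacement; higher means more dye released from RNA so lower well fluorescence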
# APOBEC3A inh: blocks human APOBEC3A ssDNA deamination | recombinant A3A, FAM/TAMRA ssDNA deamination fluorescence | inhibition, % at 20 µM | actives 0.41% (n = 330,000);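 active = at least 40% inhibition at 20 µM here, with at most 30% in a related deaminase screen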;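 note: plate controls were A3A with DMSO for no effect and wells lacking A3A enzyme for full effect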
# rCAG binder conf: r(CAG) RNA repeat binding, confirmation; inhibition, % at 3 µM; shares compounds with rCAG RNA binder; AID 652065; actives 70% (n = 4,300); TO-PRO-1 dye displacement fluorescence;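 active = inhibition above a per-plate cutoff, the mean inhibition of sample wells plus 3 SD, cut at about 35% in these data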;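 note: loss of TO-PRO-1 fluorescence as compound displaces dye from 1x1 AA loop RNA; 0% = DMSO only wells and 100% = 100 µM mitoxantrone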
# DNA CAG counter: DNA CAG dye complex inhibition counter-screen | actives 94% (n = 4,300) | AID 652068 | d(CAG) DNA oligo TO-PRO-1 dye displacement, fluorescence | inhibition, % at 3 µM | shares compounds with rCAG RNA binder;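 active = inhibition above its plate's cutoff, the mean test-well inhibition plus 3 SD, cut at about 4.8% in these data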;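 note: 0% = DNA dye mix with DMSO and 100% = 100 µM mitoxantrone; hits displace the dye from DNA and so lower well fluorescence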
# * = called active by the depositor; nt = no result shown.
SMILES,aDG glyco act,ALR inh,A3G deaminase,PHOSPHO1 block,rCAG RNA binder,APOBEC3A inh,rCAG binder conf,DNA CAG counter
O=C(N1CCOCC1)N1CCN(c2ccccc2)CC1,0,54,1,8,-2,-2,nt,nt
O=S(=O)(O)c1cccc2cccc(Nc3ccccc3)c12,0,99*,10,nt,47*,14,64*,25*
Cc1ccc([C@@H]2CC=C(C(=O)O)[C@H](c3ccc(Br)cc3)N2S(=O)(=O)c2ccc(C)cc2)cc1,0,nt,-1,nt,82*,-2,84*,50*
C/C(=N\Nc1ccc(C(=O)O)cc1)c1ccc2c(c1)Nc1ccccc1S2,0,100*,-3,4,39*,10,86*,59*
O=C(NCC(c1cccs1)N1CCOCC1)c1ccccc1NS(=O)(=O)c1cc([N+](=O)[O-])ccc1Cl (configuration not stated),0,-24,-1,-10,42*,-2,40*,11*
COc1cc(/C=N/Nc2ccc(Cl)c(C(=O)O)c2)ccc1OC(=O)c1ccccc1F,0,99*,2,-35,66*,-1,80*,47*
Cc1nc(-c2ccccc2)sc1C(=O)NS(=O)(=O)c1ccc(CN2CCN(c3ccccc3)CC2)cc1,0,nt,nt,nt,83*,nt,81*,45*
Cc1ccccc1S(=O)(=O)Nc1ncnc2scc(-c3ccccc3)c12,0,25,-7,-10,55*,1,50*,16*
COc1ccc(CN2C[C@]3(C=C4CCCCC4n4c(=O)n(-c5ccccc5)c(=O)n43)N=C2NC(=O)c2ccccc2)c(OC)c1 (some centres not stated),nt,nt,nt,nt,52*,nt,50*,21*
COc1ccc(Br)cc1CNC(=O)Cc1c(C(=O)O)[nH]c2ccc(Cl)cc12,0,5,-3,32,58*,-1,45*,11*
O=C1N/C(=N\S(=O)(=O)Cc2ccccc2)S/C1=C/c1cccc([N+](=O)[O-])c1,0,24,0,-8,81*,4,69*,28*
NC(=O)c1c(N)[nH]c(C(=O)c2ccccc2)c1-c1ccc2ccccc2c1,nt,nt,nt,nt,14,nt,nt,nt
Cn1c(N)c(C(=O)COC(=O)c2cc(-c3ccco3)nc3ccccc23)c(=O)n(C)c1=O,0,nt,18,-11,49*,16,45*,20*
O=C(Nc1cccc(C(=O)O)c1)/C(=C/c1ccc2c(c1)OCO2)NC(=O)c1cccc(Br)c1,0,28,-1,36,42*,-1,25,6.1*
Cc1noc(NS(=O)(=O)c2ccc(N/C=C\C(=O)c3ccc4c(c3)OCO4)cc2)c1C,0,63,-8,-46,44*,-4,43*,14*
Cc1cc(Cl)ccc1OCC(=O)Nc1ccccc1NS(=O)(=O)c1cccs1,0,-3,-3,45,42*,1,51*,11*
CCCCCCN1C=C/C(=C\C=C(C#N)C#N)c2ccccc21,-1,2,5,-1,3,8,nt,nt
CCOc1cc(/C=C2\SC(=S)N(NS(=O)(=O)c3ccccc3)C2=O)ccc1O,0,99*,2,7,47*,3,28,8.6*
Cc1ccc(OCCSc2nc3ccccc3n2CC(=O)O)c(C(C)C)c1,0,13,-9,18,38*,-2,41*,9.8*
CCCCCC(=C/c1ccccc1)/C=N/Nc1ccc(S(=O)(=O)N2CCOCC2)cc1[N+](=O)[O-],0,nt,nt,nt,3,nt,nt,nt
CCOc1ccc2nc(S(=O)(=O)NC(=O)C3(C)CCN3C(=O)CCc3cccs3)sc2c1 (configuration not stated),0,nt,nt,nt,38*,nt,37*,9.9*
Cc1ccc2nc(-c3ccc(F)cc3)c(Cc3cccc(F)c3)n2c1,nt,nt,nt,nt,2,nt,nt,nt
N#Cc1c2nc3ccccc3nc2n2cc(NC(=O)c3ccc(F)cc3)ccc12,0,nt,nt,4,36*,nt,42*,20*
COc1ccc(S(=O)(=O)NNC(=O)c2cc3cc4ccccc4nc3s2)cc1,0,36,-6,-15,35*,-3,23,6.4*
Cc1ccc(F)cc1C(=O)N1CCCC(c2cc(C(=O)NCc3ccc(F)cc3)no2)C1 (configuration not stated),0,nt,nt,nt,2,nt,nt,nt
SMILES,aDG glyco act,ALR inh,A3G deaminase,PHOSPHO1 block,rCAG RNA binder,APOBEC3A inh,rCAG binder conf,DNA CAG counter
O=C(Nc1ccc(S(=O)(=O)Nc2nccs2)cc1)c1ccc(N2C(=O)c3ccccc3C2=O)cc1,0,-5,8,30,45*,-2,56*,24*
O=S(=O)(c1ccc(S(=O)(=O)N2CCCC2)cc1)N1CCCCC1,nt,-11,-10,31,nt,-1,nt,nt
COc1ccc(NC(=O)CSc2nc3ccc(Nc4nc(N5CCOCC5)nc(N5CCOCC5)n4)cc3s2)cc1,0,5,-2,12,4,-3,nt,nt
O=C(Cc1ccc(NC(=O)C2CCCN(C(=O)c3ccccc3)C2)cc1)Nc1cccc(C(=O)N2CCCCC2)c1 (configuration not stated),nt,nt,nt,nt,6,nt,nt,nt
CCCCCCC(=O)Nc1nc(C)c(-c2csc(Nc3cc(Cl)ccc3C)n2)s1,0,-6,24,-79,39*,2,20,11*
COCC#Cc1ccc2c(c1)O[C@H](CN(C)C(=O)c1ccccc1)[C@@H](C)CN([C@H](C)CO)S2(=O)=O,nt,nt,nt,nt,6,nt,nt,nt
COC1=C(NCc2ccc3c(c2)OCO3)C(=O)C(OC)=C(NCc2ccc3c(c2)OCO3)C1=O,0,nt,nt,nt,5,nt,nt,nt
COc1ccc([N+](=O)[O-])cc1NC(=O)CSc1nc(C)cc(C)n1,0,nt,-3,2,12,-3,nt,nt
CCOc1ccccc1NC(=O)CSc1nc2nc(-c3cccs3)cc(C(F)(F)F)c2c(=O)[nH]1,0,nt,-5,42,70*,4,79*,48*
CCCCNC(=S)Nc1ccc(F)cc1,0,-3,-5,34,-3,-5,nt,nt
CC(C)CNS(=O)(=O)/C=C/c1ccc(F)cc1CNC(=O)OC(C)(C)C,nt,nt,nt,nt,-2,nt,nt,nt
CC(C)=CCc1c2c(c3occ(-c4ccc(O)cc4)c(=O)c3c1O)C=CC(C)(C)O2,0,12,10,-21,36*,1,31,13*
COc1cc(/C=N/NC(=O)C(Cc2c[nH]c3ccccc23)NC(=O)OCc2ccccc2)cc([N+](=O)[O-])c1O (configuration not stated),0,2,nt,-4,83*,nt,81*,47*
CCc1ccc(/C=N\NC(=O)c2ccc(Br)o2)s1,0,-5,-5,12,0,-2,nt,nt
